# Laboratory results taken from PubChem BioAssay.
# Active and inactive are the calls of the source. Unless noted, no stated cut-off is given here; in the data, active means inhibition above about 80%; inactive means the rest.
# Tests used:
# [1] = growth inhibition, single agent or in combination, cell-based, chromothripsis tumors, cisplatin or BGB combos (AID 1671449); details: LFS_MB_P medulloblastoma cells;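 further: cells exposed for 96 hours; 0% = vehicle DMSO and 100% = killing by high DMSO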
# [2] = growth inhibition, single agent and combos, cell-based, chromothripsis tumors, cisplatin or BGB combos (AID 1671450); details: HDN33 neuroblastoma cells, stronger effect = higher value;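 further: cells exposed to compound for four days; 0% = vehicle DMSO and 100% = cell killing by high DMSO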
# [3] = growth inhibition, single agents and combos, ICB984, cell-based, cisplatin or BGB combos, synergistic combos for chromothripsis tumors (AID 1671451; call rule not given here;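 further: cells exposed for 96 hours before readout; 0% = vehicle DMSO and 100% = killing by high DMSO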); details: ICB984 medulloblastoma cells, drug combinations, stronger effect = higher value
# [4] = growth inhibition, single agents and combos, LFS_MB_1R, cell-based, cisplatin or BGB combos, synergistic combos for chromothripsis tumors (AID 1671452); details: LFS_MB_1R medulloblastoma cells, stronger effect = higher value;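 further: cells exposed for 96 hours before readout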
# [5] = growth inhibition, single agents and combos, HTB85, cell-based, BGB or cisplatin IC20 combos, synergistic combos for chromothripsis tumors (AID 1671453); details: HTB85 osteosarcoma cells, drug combinations, stronger effect = higher value;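 further: cells exposed for 96 hours before readout; 0% = vehicle DMSO and 100% = high DMSO killing control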
# [6] = growth inhibition, single agents and combos, CRL2098, cell-based, BGB or cisplatin IC20 combos, synergistic combos for chromothripsis tumors (AID 1671454); details: CRL2098 osteosarcoma cells, drug combinations, stronger effect = higher value;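 further: cells exposed for 96 h before readout; 0% = vehicle DMSO and 100% = killing by high DMSO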
# [7] = growth inhibition, single agents and combos, HD-MB03, cell-based, BGB or cisplatin IC20 combos, synergistic combos for chromothripsis tumors (AID 1671455; in the data active means inhibition above about 83%;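 further: 0% = vehicle DMSO and 100% = high DMSO as cytotoxic control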); details: HD-MB03 medulloblastoma cells, stronger effect = higher value
# [8] = growth inhibition, single agents and combos, UWB1.289, cell-based, BGB or cisplatin combos, synergistic combos for chromothripsis tumors (AID 1671456); details: UWB1.289 ovarian carcinoma cells, stronger effect = higher value;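 further: cells exposed to compound for four days; 0% = vehicle DMSO and 100% = killing by high DMSO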
# [9] = growth inhibition, single agents and combos, LFS_MB_2R, cell-based, cisplatin combos, synergistic combos for chromothripsis tumors (AID 1671457); details: LFS_MB_2R medulloblastoma cells, stronger effect = higher value;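 further: cells exposed to compound for four days before readout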
# [10] = growth inhibition, MDA-MB-436, cell-based, BGB or cisplatin combos, synergistic combos for chromothripsis tumors (AID 1671458; call rule not given here;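 further: cells exposed for 96 hours; 0% = vehicle DMSO and 100% = killing by high DMSO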); details: MDA-MB-436 breast carcinoma growth inhibition, drug combinations, stronger effect = higher value
# [11] = UWB1.289_BRCA1 ovarian cancer growth, cell-based, BGB or cisplatin combinations (AID 1671459); details: UWB1.289 BRCA1 ovarian carcinoma, drug combinations, stronger effect = higher value
# [12] = drug combination toxicity in non-malignant astrocytes – cell-based, BGB or cisplatin IC20 combos, cytotoxicity control for chromothriptic childhood tumor combination screen (AID 1671460); details: Human astrocytes, viability inhibition, drug combinations, at 0.5 µM, stronger effect = higher value;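 further: cells exposed to compounds for 96 hours before viability readout; 0% = vehicle and 100% = killing control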
# [13] = BT084 cell growth, single and combined drugs, ICGC_MB145, cisplatin and BGB IC40 combos (AID 1671461); details: BT084 medulloblastoma cells, drug combinations, stronger effect = higher value;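 further: cells exposed to drugs for 96 hours; 0% = vehicle DMSO and 100% = high DMSO full killing control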
# [14] = RCMB18 cell growth, single agent and combined, cisplatin and BGB IC40 combos (AID 1671462); details: RCMB18 medulloblastoma cells, stronger effect = higher value;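 further: cells exposed to compound for four days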
# [15] = CRL1545 cell growth, single agent and combined, cisplatin and BGB IC20 combos (AID 1671464); details: CRL1545 osteosarcoma cells, stronger effect = higher value;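 further: cells exposed to compound for 96 hours before readout; 0% = vehicle DMSO and 100% = high DMSO killing control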
# [16] = measured here: combination with BGB IC40, at 0.05 µM
# [17] = measured here: with BGB IC20 combination, at 0.5 µM
# [18] = measured here: with cisplatin IC20 combination, at 0.5 µM
# [19] = measured here: combination with cisplatin, at 0.5 µM
# [20] = measured here: combination with cisplatin, at 5 µM
smiles,measurement,setting,value
Cc1c(Br)cc(NCC(=O)N/N=C/c2cc([N+](=O)[O-])ccc2O)cc1Br,inhibition,"[1]; at 0.5 µM, stronger effect = higher value",4.38% (inactive)
same,inhibition,"[1]; measured here: combination with BGB IC20, at 0.005 µM",-17.6%
same,inhibition,"[1]; measured here: combination with BGB IC40, at 0.005 µM",-32.2%
same,inhibition,[1]; [16],-25.9%
same,inhibition,"[1]; measured here: combination with cisplatin, at 0.5 µM, stronger effect = higher value",-13.3%
same,inhibition,"[1]; measured here: combination with cisplatin, at 5 µM, stronger effect = higher value",49.2%
same,inhibition,"[2]; BGB combo, at 5 µM",40.5%
same,inhibition,[2]; at 0.5 µM,-0.34% (inactive)
same,inhibition,"[2]; cisplatin combo, at 5 µM",36.1%
same,inhibition,[2]; [17],-9.6%
same,inhibition,[2]; [18],14.3%
same,inhibition,"[2]; single agent, at 5 µM",47.8%
same,inhibition,"[3]; BGB IC20 combo, at 0.005 µM",-14%
same,inhibition,"[3]; BGB IC40 combo, at 0.005 µM",-19.6%
same,inhibition,"[3]; BGB IC40 combo, at 0.05 µM",-0.825%
same,inhibition,[3]; at 0.5 µM,-30.2% (inactive)
same,inhibition,"[3]; cisplatin combo, at 0.05 µM",-3.64%
same,inhibition,"[3]; cisplatin combo, at 0.5 µM",-27.9%
same,inhibition,"[3]; cisplatin combo, at 5 µM",-29.5%
same,inhibition,"[3]; measured here: 5 uM single agent, at 5 µM",-33%
same,inhibition,[4]; at 0.5 µM,-22.2% (inactive)
same,inhibition,[4]; [16],-11.7%
same,inhibition,[4]; [19],-16.8%
same,inhibition,[4]; [20],13.4%
same,inhibition,[5]; at 0.5 µM,-6.09% (inactive)
same,inhibition,"[5]; measured here: with BGB IC20, at 0.5 µM",-1.02%
same,inhibition,"[5]; measured here: with BGB IC20, at 5 µM",19.1%
same,inhibition,"[5]; measured here: with cisplatin IC20, at 0.5 µM",-24.4%
same,inhibition,"[5]; measured here: with cisplatin IC20, at 5 µM",5.29%
same,inhibition,"[5]; single agent, at 5 µM",37.4%
same,inhibition,[6]; at 0.5 µM,-42.4% (inactive)
same,inhibition,"[6]; measured here: combination with BGB at IC20, at 0.5 µM",-43.9%
same,inhibition,"[6]; measured here: combination with cisplatin at IC20, at 0.5 µM",-25%
same,inhibition,[7]; at 0.5 µM,-7.25% (inactive)
same,inhibition,"[7]; measured here: combo with BGB at IC20, at 0.5 µM",1.43%
same,inhibition,"[7]; measured here: combo with cisplatin at IC20, at 0.5 µM",-13.4%
same,inhibition,[8]; at 0.5 µM,5% (inactive)
same,inhibition,"[8]; measured here: inhibition with BGB combination, at 0.05 µM",-18.4%
same,inhibition,"[8]; measured here: inhibition with cisplatin combination, at 0.05 µM",-10.8%
same,inhibition,[9]; at 0.5 µM,-13% (inactive)
same,inhibition,[9]; [19],-18.6%
same,inhibition,[9]; [20],-37.8%
same,inhibition,[10]; at 0.5 µM,-18.5% (inactive)
same,inhibition,"[10]; measured here: BGB combination, at 0.5 µM",-10.2%
same,inhibition,"[10]; measured here: BGB combination, at 5 µM",25.8%
same,inhibition,"[10]; measured here: cisplatin combination, at 0.5 µM",-39%
same,inhibition,"[10]; measured here: cisplatin combination, at 5 µM",38.4%
same,inhibition,"[11]; BGB combination, concentration series, at 5 µM",59.1%
same,inhibition,[11]; at 0.5 µM,2.01% (inactive)
same,inhibition,"[11]; cisplatin combination, concentration series, at 5 µM",60.8%
same,inhibition,[12],9.92% (inactive)
same,inhibition,[12]; measured here: combo with BGB IC20,11.5%
same,inhibition,[12]; measured here: combo with cisplatin IC20,17.7%
same,inhibition,[13]; at 0.5 µM,-9.67% (inactive)
same,inhibition,"[13]; cisplatin combination, at 0.5 µM",-1.86%
same,inhibition,"[13]; cisplatin combination, at 5 µM",27.3%
same,inhibition,"[13]; measured here: BGB IC40 combination 0.05 uM, at 0.05 µM",-3.3%
same,inhibition,"[13]; single agent, at 5 µM",6.62%
same,inhibition,[14]; at 0.5 µM,-19% (inactive)
same,inhibition,"[14]; cisplatin combo, at 5 µM",25.8%
same,inhibition,"[14]; measured here: BGB IC40 combination, at 0.05 µM",-28.4%
same,inhibition,[14]; [19],22%
same,inhibition,"[14]; single agent, at 5 µM",8.19%
same,inhibition,[15]; at 0.5 µM,-4.87% (inactive)
same,inhibition,[15]; [17],-10.5%
same,inhibition,[15]; [18],-4.39%
same,inhibition,"[15]; single agent, at 0.05 µM",-22.9%
same,inhibition,"[15]; single agent, at 5 µM",44.6%
